# Screening results deposited in PubChem by several laboratories.
# Rtt109 HAT inh – C. albicans Rtt109 histone acetyltransferase inhibition | purified Rtt109/Vps75, ThioGlo CoA-SH fluorescence, 4 h | inhibition, % at 34.9 µM | actives 0.16% (n = 330,000) | AID 540336;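 active = inhibition of at least 50% in every replicate; inconclusive = best replicate reaches 50% inhibition but some replicates fall short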
# Target sequence (Q5AAJ8 whole entry, looked up): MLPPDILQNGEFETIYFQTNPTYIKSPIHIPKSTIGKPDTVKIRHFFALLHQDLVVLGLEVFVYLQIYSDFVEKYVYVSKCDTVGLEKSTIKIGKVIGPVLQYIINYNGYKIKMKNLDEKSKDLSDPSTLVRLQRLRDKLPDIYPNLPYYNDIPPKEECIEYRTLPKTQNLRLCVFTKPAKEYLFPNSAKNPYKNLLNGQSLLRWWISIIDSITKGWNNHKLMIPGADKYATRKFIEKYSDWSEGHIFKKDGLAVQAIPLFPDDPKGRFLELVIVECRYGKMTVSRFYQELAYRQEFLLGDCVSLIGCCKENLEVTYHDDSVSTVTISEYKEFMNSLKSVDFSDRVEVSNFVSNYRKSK
# ABHD5 PLIN5 PPI – inhibitors of human ABHD5-perilipin-5 interaction; Q00G26+Q8WTS1; Split G. princeps luciferase complementation, luminescence, 4 h; inhibition, % at 4 µM; actives 0.78% (n = 360,000);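 active = inhibition above the mean inhibition across every tested compound plus 3 SD, cut at about 22% in these data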;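 note: 0% = DMSO only wells and the 100% control is not disclosed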
# rCAG RNA binder – binds r(CAG) RNA repeats. AID 651821. inhibition, % at 3 µM. actives 1.3% (n = 370,000). r(CAG) RNA repeat, TO-PRO-1 dye displacement fluorescence;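 active = inhibition above the plate cutoff, the mean of all test compounds on that plate plus 3 SD, cut at about 35% in these data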;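 note: 0% = DMSO alone and 100% = 100 µM mitoxantrone as full dye displacement; higher means more dye released from RNA so lower well fluorescence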
# PRMT1 inh – blocks human protein arginine methyltransferase 1; Q99873; recombinant PRMT1, activity-based probe fluorescence polarization; inhibition, % at 2.79 µM; actives 1.3% (n = 370,000);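 active = inhibition above about 21% made by adding two undisclosed values, limit read from the data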
# Target sequence (Q99873 whole entry, looked up): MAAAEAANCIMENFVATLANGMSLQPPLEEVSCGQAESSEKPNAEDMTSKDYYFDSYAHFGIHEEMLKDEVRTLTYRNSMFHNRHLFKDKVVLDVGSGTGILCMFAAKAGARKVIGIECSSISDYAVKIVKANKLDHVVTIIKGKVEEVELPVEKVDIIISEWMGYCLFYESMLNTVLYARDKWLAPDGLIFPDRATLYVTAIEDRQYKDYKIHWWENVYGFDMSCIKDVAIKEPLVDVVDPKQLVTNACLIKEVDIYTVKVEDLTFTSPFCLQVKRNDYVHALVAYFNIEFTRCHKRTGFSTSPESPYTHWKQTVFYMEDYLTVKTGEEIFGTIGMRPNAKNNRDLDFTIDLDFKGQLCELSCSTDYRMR
# ALR inh – blocks human ALR sulfhydryl oxidase activity; purified ALR, DTT oxidation, H2O2 HRP-luminol luminescence; inhibition, % (test concentration not listed); actives 3.8% (n = 290,000); AID 485317;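 active = mean replicate inhibition above about 79%, with every replicate also reaching it, limit read from the data; inconclusive = only one of the two criteria met; inactive = mean below limit and not every replicate reaching it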
# LANA-H2B inh – blocks KSHV LANA binding to histone H2A/H2B. Q9QR71. cell-free LANA-H2A/H2B peptide, fluorescence polarization. inhibition, % (no concentration beside the values). actives 0.6% (n = 320,000). AID 2629; in the data active = inhibition mostly above about 10%, no sharp cut-off; inactive = mostly below about 6.7%
# rCAG binder conf – r(CAG) RNA repeat binding, confirmation | shares compounds with rCAG RNA binder | TO-PRO-1 dye displacement fluorescence | inhibition, % at 3 µM | actives 70% (n = 4,300);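 active = inhibition above a per-plate cutoff, the mean inhibition of sample wells plus 3 SD, cut at about 35% in these data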;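 note: loss of TO-PRO-1 fluorescence as compound displaces dye from 1x1 AA loop RNA; 0% = DMSO only wells and 100% = 100 µM mitoxantrone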
# dCAG dye counter – counter-screen for rCAG RNA binders: DNA CAG dye complex inhibitors | shares compounds with rCAG RNA binder | d(CAG) DNA oligo TO-PRO-1 dye displacement, fluorescence | inhibition, % at 3 µM | actives 94% (n = 4,300) | AID 652068;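 active = inhibition above its plate's cutoff, the mean test-well inhibition plus 3 SD, cut at about 4.8% in these data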;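 note: 0% = DNA dye mix with DMSO and 100% = 100 µM mitoxantrone; hits displace the dye from DNA and so lower well fluorescence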
# dCAG dye DR – DNA CAG dye complex inhibition, dose response counter-screen | shares compounds with rCAG RNA binder | DNA CAG/GTC duplex TO-PRO-1 dye displacement fluorescence | IC50, µM | actives 20% (n = 250) | AID 686960; in the data active = IC50 below about 10 µM
# The depositor's hits bear a star; i = inactive; ? = inconclusive; . = not tested or not shown; + = active, no number. In the library only some 5.9% were active in any assay of this set; here they are far more common.
SMILES,Rtt109 HAT inh,ABHD5 PLIN5 PPI,rCAG RNA binder,PRMT1 inh,ALR inh,LANA-H2B inh,rCAG binder conf,dCAG dye counter,others
COc1ccc2nc(C)cc(SCC(=O)Nc3c(C)cc(C)cc3C)c2c1,1.9,-5.2,-0.2,0.0,.,-4.2,.,.,
CC1(C(=O)NS(=O)(=O)c2ccccc2Cl)CCN1C(=O)CCc1ccc(Cl)cc1Cl (stereo not drawn),.,0.2,46.5*,-0.6,.,.,36.1*,7.3*,
CCc1cccc(CC)c1NC(=O)/C(C#N)=C/c1ccccc1C(F)(F)F,-4.8,19.4,-2.8,-0.8,-53.0,-11.3,.,.,
O=C(COc1ncnc2c(Cl)cc(Cl)cc12)Nc1cc([N+](=O)[O-])ccc1Cl,6.3,2.0,68.1*,-1.4,.,-0.1,13.6,9.4*,
O=C(Nc1ccccc1C(=O)NC(Cc1c[nH]c2ccccc12)C(=O)O)c1ccccc1 (stereo not drawn),-3.7,0.5,33.3,-1.5,.,1.1,.,.,
Cn1nc(CC(=O)NC2CCCCCCCCCCC2)c2ccccc2c1=O,0.3,-1.1,-3.6,-2.7,-1.5,-3.7,.,.,
COc1cccc(CNC(=O)c2c[nH]n3c(=O)c(Cl)c(C)nc23)c1,5.4,-3.9,61.2*,0.2,-3.4,0.7,35.1*,8.0*,
Cc1ccc(S(=O)(=O)N2[C@@H](c3ccc(Cl)cc3)C(C(=O)O)=C[C@H]2C(C)(C)C)cc1,-12.7,-3.2,48.2*,-1.1,6.1,+,41.7*,11.0*,
O=C(CSCc1ccccc1)Nc1cccc(C(=O)Nc2ccccc2C(=O)O)c1,10.3,-11.5,71.7*,-0.3,98.3*,1.9,55.1*,17.6*,
O=C(CCN1C(=O)S/C(=C\c2ccc(F)cc2)C1=O)Nc1ccc(O)cc1C(=O)O,1.1,1.1,48.7*,5.0,27.3,0.4,28.1,6.8*,
O=C1/C(=C/C=C/c2ccco2)SC(=S)N1c1ccc(O)cc1,13.0,11.0,74.0*,25.0*,26.6,7.0,76.8*,46.3*,
O=C(Nc1ccc(C(=O)O)cc1)/C(=C\c1ccc2c(c1)OCO2)NC(=O)c1ccc(Br)cc1,16.8,-2.6,39.0*,0.1,33.0,4.6,26.8,8.0*,
CC1(C)CC(=O)C2=C(C1)c1c(ccc3ccccc13)NC2c1cc([N+](=O)[O-])cc([N+](=O)[O-])c1O (stereo not drawn),-5.6,-3.6,92.7*,7.6,53.0,-1.9,88.8*,63.8*,
O=C(O)CCC(=O)Nc1ccc(-c2csc(Nc3cccc4ccccc34)n2)cc1,10.9,-9.8,49.4*,0.6,?,-4.0,49.0*,18.0*,
Cc1cc(C)nc(SCSc2nc(C)cc(C)n2)n1,-4.7,-1.0,2.1,-1.4,.,.,.,.,
O=C(NNC(=O)c1cc2ccccc2cc1O)Nc1ccccc1F,-9.0,-0.9,40.6*,3.0,5.8,-7.2,21.6,7.2*,
O=c1cc(-c2c(O)c3ccccc3n(Cc3ccccc3)c2=O)[nH][nH]1,-5.7,-13.3,46.5*,12.8,66.8,1.5,21.8,8.3*,
Cc1nn(C)c(N)c1[N+](=O)[O-],-2.8,1.1,0.3,-4.0,-6.0,5.4,.,.,
CCOC(=O)c1nc2ccccc2c(C)c1C,2.0,-3.7,-4.1,3.5,.,-3.7,.,.,
CCCc1c(OCCCOc2ccc(OCC(=O)O)cc2)ccc(C(C)=O)c1O,1.7,-13.0,60.6*,0.1,.,-3.1,50.9*,15.7*,
O=S(=O)(Nc1ccc(Br)cc1)c1cccc(NS(=O)(=O)c2cccs2)c1,-4.2,-4.4,37.2*,0.4,.,.,28.6,6.9*,
CC1(C(=O)NS(=O)(=O)Cc2cccc(Cl)c2)CCN1C(=O)Cc1ccc(-c2ccccc2)cc1 (stereo not drawn),.,4.3,72.1*,-4.1,.,.,70.0*,29.4*,dCAG dye DR=i
Cc1cc(N2CCC(C)CC2)c(F)cc1[N+](=O)[O-],-6.9,5.7,0.3,0.4,-1.0,-2.3,.,.,
CCOc1ccc(-c2cc(C(=O)Nc3ccc(F)cc3)[nH]n2)c(C)c1,.,-8.8,3.4,-4.9,.,.,.,.,
COC(=O)CSc1nc2sc3c(c2c(=O)n1-c1ccc(OC)cc1)CCN(C)C3,0.0,14.8,0.2,2.0,.,.,.,.,
SMILES,Rtt109 HAT inh,ABHD5 PLIN5 PPI,rCAG RNA binder,PRMT1 inh,ALR inh,LANA-H2B inh,rCAG binder conf,dCAG dye counter,others
COc1ccc(OCC(=O)N/N=C/c2ccsc2)cc1,11.5,2.7,-0.2,1.8,.,.,.,.,
Cc1ccc(NC2=Nc3ccccc3N3C2=Nc2c(c(C)nn2-c2ccccc2)C3c2ccc(O)c(O)c2)cc1 (stereo not drawn),2.1,3.7,57.4*,1.4,.,.,63.5*,41.6*,
O=S(=O)(Nc1ccc(S(=O)(=O)Nc2cccc3ccccc23)cc1)c1ccccc1,-0.8,-16.0,35.0*,2.4,23.0,6.1,24.5,5.5*,
CCc1nnc(NS(=O)(=O)c2ccc(N/C=C/C(=O)c3ccc(C)cc3)cc2)s1,0.8,-3.2,49.5*,-0.2,18.5,3.2,72.5*,34.3*,dCAG dye DR=9.65*
COC(=O)[C@@]12CCCCC3=C1N(CCC3)C(=O)[C@H]2CC(=O)NCc1ccccc1,.,.,-0.1,0.4,.,.,.,.,
Cc1ccc(C(=O)N/N=C(/CC(=O)c2cccs2)C(F)(F)F)cc1,-7.9,-2.6,45.4*,2.1,62.2,2.3,32.0,7.6*,
Oc1ccc(/C=N/N(c2ccccc2)c2ccccc2)c(O)c1O,-9.1,-6.9,43.3*,12.4,.,0.4,51.9*,27.6*,
Cc1ccc2c(c1)c1c3n2CC(=C2C(=O)OC(C)(C)OC2=O)NC3CCC1 (stereo not drawn),5.7,7.2,46.7*,2.6,19.6,-0.7,34.2,18.4*,
C=CCn1c(CSc2ccc(C)cc2)n[nH]c1=S,-3.8,8.7,-2.4,0.8,10.2,4.3,.,.,
COc1ccc(C(=O)OCC(=O)c2c(N)n(C)c(=O)n(C)c2=O)cc1OC,0.5,5.0,0.8,3.0,-16.7,3.5,.,.,
COCCCNC(=O)c1ccc(Cn2c(=O)c3ccccc3n(Cc3ccc(Br)cc3)c2=O)cc1,.,.,8.8,0.6,.,.,.,.,
C=CCN1C(=O)[C@@H](CC(=O)N2CCC(c3ccccc3)CC2)[C@]2(C(=O)OC)CCCCC=C12,.,.,2.0,-3.0,.,.,.,.,
C#CCNC(=O)C[C@H]1C[C@@]2(C(=O)OC)C(=C[C@H](C(C)(C)C)O[C@@H]2C)N(CCc2ccc(OC)c(OC)c2)C1=O,.,.,-2.0,0.9,.,.,.,.,
